Sampled rows, rich in hits. Any-hit rate of the full collection: about 2.3%.
IL-2 act: IL-2 activation; IL-2 activation reporter assay, cell-based qHTS; stimulated with anti-CD3/CD4/CD28 beads; in transgenic mouse T cells; activation, % (series mostly up to about 46 µM); 360,000 compounds, 0.065% hits; in the data active means activation above about 50%; inconclusive means mostly about 30% to 49%; further: 0% is about no effect
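Unstimulated transgenic mouse T cells preincubated 60 min with compound, then stimulated with anti-CD3/anti-CD4-coated beads plus anti-CD28 for 18 h at 37 degrees C. IL-2 response read as EGFP and DsRed fluorescence by plate cytometry.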
A549 tox-1: kills or reduces viability of A549 cells in Nrf2 counter-screen; 390,000 compounds, 0.16% hits; A549 ARE-Fluc cells, CellTiter-Fluor viability, 18-24 h; Potency, µM (series often up to 46 µM), for the others: at the highest dose activity change, negative = cytotoxicity, usual class: inhibitors; further: potency means the concentration at half of the fitted maximal effect; on the % scale 0 is the no-effect control and ±100 the full control effect
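A549 ARE-Fluc cells in 5% FBS OPTI-MEM, 5000 cells/well, rested 2 h then exposed to compounds in concentration-response for 18-24 h at 37 °C. Viability by CellTiter-Fluor fluorescence (Ex 405/Em 525) after 30 min; luciferase luminescence (BugLite, 15 min, RT) read afterwards.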
Nrf2 block: blocks Nrf2 signaling. A549 ARE-Fluc reporter, luciferase luminescence, 18-24 h. Potency, µM (series often up to 46 µM), inactives show at the top dose activity change, negative = inhibition, usual class: inhibitors. 360,000 compounds, 2.1% hits; further: potency means the concentration at half of the fitted maximal effect; on the % scale 0 is the no-effect control and ±100 the full control effect; nearly all actives have a fitted effect of over 60% in size
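A549 ARE_Fluc cells, 5000/well, 5% FBS OPTI-MEM; compounds in dose-response, 18-24 h at 37 °C/5% CO2; CellTiter-Fluor viability read (Ex 405/Em 525), then BugLite luciferase luminescence = Nrf2 activity.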
Nrf2 activator: Nrf2 pathway activation; AREc32 ARE-luciferase reporter (MCF7-derived line), luminescence, 24 h; 410,000 compounds, 0.31% hits; Potency, µM (titrated, usually from 46.1 µM), inactives show at the highest dose activation, most hits filed as activators; further: potency means the concentration at half of the fitted maximal effect; % of control where 0% means no effect; nearly all actives have a fitted effect of over 65% in size
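Luciferase luminescence (Steady-Glo, 30 min at room temperature) served as the read-out of ARE activation in AREc32 cells treated with compounds for 24 hr at 37 deg C.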
FLuc enzyme inh: blocks purified firefly luciferase in Nrf2 counterscreen; shares compounds with Nrf2 block; purified firefly luciferase, luminescence inhibition; Potency, µM (titrated, usually from 57.5 µM), without a hit: top-dose activity change, negative = inhibition, most hits filed as inhibitors; 1,400 compounds, 4% hits; further: potency means the concentration at half of the fitted maximal effect; on the % scale 0 is the no-effect control and ±100 the full control effect; nearly all actives have a fitted effect of over 65% in size
Target sequence (P08659 whole entry, looked up): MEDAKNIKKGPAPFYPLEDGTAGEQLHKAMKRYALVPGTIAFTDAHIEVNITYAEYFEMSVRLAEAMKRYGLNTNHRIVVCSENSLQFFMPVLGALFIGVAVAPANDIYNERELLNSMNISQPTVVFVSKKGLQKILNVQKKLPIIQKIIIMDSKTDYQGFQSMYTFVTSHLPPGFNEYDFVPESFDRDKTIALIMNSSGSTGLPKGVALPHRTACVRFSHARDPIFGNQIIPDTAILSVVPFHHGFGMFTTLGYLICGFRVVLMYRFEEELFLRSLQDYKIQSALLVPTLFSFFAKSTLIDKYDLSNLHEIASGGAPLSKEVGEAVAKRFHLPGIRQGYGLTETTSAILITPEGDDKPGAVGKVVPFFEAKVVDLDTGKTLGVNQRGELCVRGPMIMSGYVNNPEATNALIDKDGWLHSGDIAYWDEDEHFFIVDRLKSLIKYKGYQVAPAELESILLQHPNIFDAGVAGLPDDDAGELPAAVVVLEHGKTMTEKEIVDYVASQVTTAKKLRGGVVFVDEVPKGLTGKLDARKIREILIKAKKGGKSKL
A549 tox-2: counter-screen for Nrf2 inhibitors: cytotoxicity in A549 ARE cells. Potency, µM (series often up to 46.1 µM), without a hit: at the highest dose activity change, negative = cytotoxicity, usual class: inhibitors. A549 ARE-Fluc cells, cytotoxicity counterscreen. shares compounds with Nrf2 block. 1,400 compounds, 2% hits. AID 720523;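 further: potency means the concentration at half of the fitted maximal effect; cells exposed to compounds for 18 to 24 hours; on the % scale 0 is the no-effect control and ±100 the full control effect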
Nrf2 ARE inh: reduces Nrf2 ARE reporter signal in A549 cells. 1,400 compounds, 74% hits. Potency, µM (titrated, usually from 46.1 µM), without a hit: top-dose activity change, negative = inhibition, most hits filed as inhibitors. shares compounds with Nrf2 block. A549 ARE-firefly luciferase reporter, luminescence. AID 720524; further: potency means the concentration at half of the fitted maximal effect; on the % scale 0 is the no-effect control and ±100 the full control effect; nearly all actives have a fitted effect of over 65% in size
An asterisk follows results filed as active; ? = inconclusive; . = not tested or not shown. Unless noted, the call rests on the fitted dose curve; in most records, active means well fitted curve in the direction sought with a large enough effect; inconclusive means small, poorly fitted or top-dose-only effect, or another doubt; inactive means no such curve, though single readings can be large; an effect the other way counts as inactive or inconclusive.

SMILES | IL-2 act | A549 tox-1 | Nrf2 block | Nrf2 activator | FLuc enzyme inh | A549 tox-2 | Nrf2 ARE inh
Cc1cccc(NC(=O)CSc2ncnc3sc(C)c(C)c23)n1 | -3 | -4% | ? | 10% | . | . | .
CCN(CC)c1ccc(NC(=O)C2CCN(c3nnc(-n4cccc4)s3)CC2)c(C)c1 | . | 1% | -2% | 1% | . | . | .
CC(C)CNC(=O)COc1ccc(Sc2ccc(OCC(=O)NCC(C)C)cc2)cc1 | 0 | -4% | ? | 0% | . | . | .
Cn1nccc1C(=O)Nc1cc(Cl)ccc1Cl | -1 | 1% | 2.9µM* | 3% | -15% | -1% | 5.8µM*
Cn1c(/C=C/c2ccc(Cl)cc2)nc2ccccc2c1=O | 0 | 1% | ? | 13% | . | . | .
O=C(NCc1ccccc1)c1cc(=O)c2ccccc2o1 | -2 | 0% | ? | 0% | . | . | .
O=C(N/N=C\c1cn[nH]c1-c1ccccc1)c1ccc([N+](=O)[O-])cc1 | 0 | -1% | 18% | 0% | . | . | .
CC1CC2C3CCC4=CC(=O)C=CC4(C)C3(F)C(O)CC2(C)C1(O)C(=O)CO (stereo not given) | -1 | -12% | ? | 0% | . | . | .
CCOc1ccc(-c2nn(CC(=O)NC3CCCCC3)c3c2cnc2ccc(C)cc23)cc1 | . | 0% | -1% | -1% | . | . | .
CC(=O)Nc1ccc(NC(=O)c2c(-c3ccccc3)noc2C)cn1 | -5 | -1% | 7.3µM* | 2% | 3% | -8% | 9.2µM*
O=C(NCC(c1ccco1)N1CCCC1)c1ccc(Cl)c(S(=O)(=O)N2CCc3ccccc32)c1 (stereo not given) | -2 | 8.2µM* | 1.3µM* | 7% | -14% | -29% | .
Cc1cc(C2=NNC(=NC3CC3)SC2)c(C)n1-c1ccccc1F | -3 | -4% | 0.92µM* | -3% | 3% | -10% | .
Cc1cc(N(C)C)cc(C)c1/C=C/c1ccnc2ccccc12 | . | . | . | . | ? | ? | 9.2µM*
CCC(C)NC(=O)CSc1nc2cc3c(cc2c(=O)n1CCCC(=O)NCc1ccc2c(c1)OCO2)OCO3 (stereo not given) | . | 4% | . | 0% | . | . | .
COc1cccc(S(=O)(=O)N2CCN(c3nc(-c4cccs4)nc4ccccc34)CC2)c1 | . | -1% | ? | . | . | . | .
Cc1ccc(-n2c(-c3ccc(Cl)cc3)c[n+]3c2CCC3)cc1 | -5 | -15% | 3.7µM* | 0% | 3% | -2% | -36%
COc1ccc(S(=O)(=O)N(C(=O)c2ccncc2)c2ccc3oc(C)c(C(C)=O)c3c2)cc1 | . | 0% | 5.8µM* | 0% | -2% | 0% | ?
Cc1cc(Cl)c(S(=O)(=O)N2CCCC2)cc1OCC(=O)NC1CCCCC1 | -2 | . | 7.3µM* | -1% | 0% | -18% | .
COc1cc(OC)cc(-c2cc3nc(C)c(CCC(=O)Nc4ccc(C(C)=O)cc4)c(C)n3n2)c1 | . | -10% | 4.1µM* | -3% | -12% | -5% | 18µM*
CN(C)c1ccc(C(CNC(=O)c2c(F)cccc2Cl)N2CCOCC2)cc1 (stereo not given) | . | 0% | . | 3% | . | . | .
COc1ccccc1C1NC(c2ccc3c(c2)OCO3)=CC(c2cc(Cl)ccc2O)N1 (stereo not given) | . | 0% | 8% | . | . | . | .
COc1ccccc1C(=O)Nc1ccc(C(=O)OCc2cc(=O)n3c4c(sc3n2)CCCC4)cc1 | . | 0% | . | -1% | . | . | .
Cc1ccc(NC(=O)CN(C)S(=O)(=O)c2ccc3c(c2)CCC(=O)N3)c(C)c1 | . | -4% | 12% | 4% | . | . | .
CCCNC(=O)c1ccc2c(=O)c(O)c(-c3ccc(C)cc3)[nH]c2c1 | 1 | -3% | -4% | 0% | . | . | .
CCN(CC)C(=O)c1ccc2nc3ccccc3nc2c1 | 0 | ? | 1.5µM* | 2% | ? | ? | .
CC[n+]1ccccc1/C=C1\Sc2ccc(C)cc2N1C | -1 | ? | 6.5µM* | 2% | 1% | -28% | 2.9µM*
C[C@]12C=CC(=O)C=C1CC[C@@H]1[C@@H]2[C@@H](O)C[C@@]2(C)[C@H]1CC[C@]2(O)C(=O)COC(=O)CCC(=O)NCCc1ccc(O)cc1 | -4 | 0% | 0.12µM* | -1% | 0% | 8.2µM* | 5.8µM*

Source: PubChem
